# Test results taken from PubChem BioAssay (NCATS).
# Results filed as inconclusive are left out. Where a call stands in place of a potency, no number is given. A number with no mark means an inactive call. Active and inactive are the calls of the source. The call rests on the fitted dose curve; in most records, active means well fitted curve in the direction sought with a large enough effect; inconclusive means small, poorly fitted or top-dose-only effect, or another doubt; inactive means no such curve, though single readings can be large; an effect the other way counts as inactive or inconclusive.
# Legend:
# [1] = qHTS of pediatric cancer cell lines to identify multiple opportunities for drug repurposing: Primary screen for NB1643 cells (AID 1347099); further: nearly all actives have a fitted effect of over 50% in size; further: potency means the concentration at half of the fitted maximal effect
# Outline: (§1)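 Luminescence from CellTiter-Glo served as readout of metabolically active cells after 48 h compound exposure. Titrations: MIPE 11-point, from 0.78 nM; NPC 8-point, from 0.59 nM (final). Concentration-response curves came straight from the primary screen.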
# [2] = qHTS of pediatric cancer cell lines to identify multiple opportunities for drug repurposing: Primary screen for LAN-5 cells (AID 1347100); further: potency means the concentration at half of the fitted maximal effect
# Outline: (§2)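 Cells (500-1,000/well) rested 5 h, then received compounds for 48 h; metabolically active cells were measured by CellTiter-Glo luminescence. Final concentrations spanned up to 46 µM (MIPE, 11-point) or 0.59 nM-46 µM (NPC, 8-point) in primary screens, 11-point in follow-ups.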
# [3] = qHTS of pediatric cancer cell lines to identify multiple opportunities for drug repurposing: Primary screen for BT-12 cells (AID 1347101); further: nearly all actives have a fitted effect of over 25% in size; further: potency means the concentration at half of the fitted maximal effect
# Outline: as §2
# [4] = qHTS of pediatric cancer cell lines to identify multiple opportunities for drug repurposing: Primary screen for Rh18 cells (AID 1347102); further: nearly all actives have a fitted effect of over 65% in size; further: potency means the concentration at half of the fitted maximal effect
# Outline: as §2
# [5] = qHTS of pediatric cancer cell lines to identify multiple opportunities for drug repurposing: Primary screen for OHS-50 cells (AID 1347103); further: nearly all actives have a fitted effect of over 40% in size; further: potency means the concentration at half of the fitted maximal effect
# Outline: as §2
# [6] = qHTS of pediatric cancer cell lines to identify multiple opportunities for drug repurposing: Primary screen for RD cells (AID 1347104); further: nearly all actives have a fitted effect of over 55% in size; further: potency means the concentration at half of the fitted maximal effect
# Outline: as §1
# [7] = qHTS of pediatric cancer cell lines to identify multiple opportunities for drug repurposing: Primary screen for MG 63 (6-TG R) cells (AID 1347105); further: nearly all actives have a fitted effect of over 50% in size; further: potency means the concentration at half of the fitted maximal effect
# Outline: as §1
# [8] = qHTS of pediatric cancer cell lines to identify multiple opportunities for drug repurposing: Primary screen for control Hh wild type fibroblast cells (AID 1347106);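 further: series mostly up to about 46 µM; a drop in luminescence marks cytotoxicity and a rise apparent proliferation; nearly all actives have a fitted effect of over 55% in size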
# Outline: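 Viability after 48 h compound treatment at 37C, 500-1,000 cells/well, read as ATP luminescence with CellTiter-Glo. Primary screens used 11-point (MIPE, 0.78 nM-46 µM) or 8-point (NPC, 0.59 nM-46 µM) final concentrations; follow-up screens used 11-point dilutions.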
# [9] = qHTS of pediatric cancer cell lines to identify multiple opportunities for drug repurposing: Primary screen for Rh30 cells (AID 1347107); further: nearly all actives have a fitted effect of over 75% in size; further: potency means the concentration at half of the fitted maximal effect; on activity change, negative = cytotoxic: series mostly up to about 46 µM
# Outline: as §2
# [10] = qHTS of pediatric cancer cell lines to identify multiple opportunities for drug repurposing: Primary screen for Rh41 cells (AID 1347108); further: nearly all actives have a fitted effect of over 70% in size; further: potency means the concentration at half of the fitted maximal effect;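 on activity change, negative = cytotoxic: series mostly up to about 46 µM; luminescence drop marks cytotoxic hits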
# Outline: as §1
# [11] = qHTS of pediatric cancer cell lines to identify multiple opportunities for drug repurposing: Confirmatory screen for NB1643 cells (AID 1347109); further: nearly all actives have a fitted effect of over 45% in size; further: potency means the concentration at half of the fitted maximal effect
# Outline: as §2
# [12] = qHTS of pediatric cancer cell lines to identify multiple opportunities for drug repurposing: Confirmatory screen for A673 cells (AID 1347110);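 further: cells exposed to compound for 48 h before the viability read; nearly all actives have a fitted effect of over 65% in size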; further: potency means the concentration at half of the fitted maximal effect
# Outline: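 Cells plated at 500-1,000/well were treated five hours later with multi-point dilutions up to 46 µM final. After two days, CellTiter-Glo was added and luminescence read.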
# [13] = qHTS of pediatric cancer cell lines to identify multiple opportunities for drug repurposing: Confirmatory screen for SK-N-MC cells (AID 1347111);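 further: cells exposed to compound for 48 h before the readout; nearly all actives have a fitted effect of over 70% in size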; further: potency means the concentration at half of the fitted maximal effect
# Outline: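 Seed 500-1,000 cells/well; rest 5 h at 37 degrees C. Pin-transfer compounds, 11-point titration. Incubate 48 h. Add CellTiter-Glo, 15 min RT, read luminescence.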
# [14] = qHTS of pediatric cancer cell lines to identify multiple opportunities for drug repurposing: Confirmatory screen for LAN-5 cells (AID 1347113); further: nearly all actives have a fitted effect of over 65% in size; further: potency means the concentration at half of the fitted maximal effect
# Outline: as §2
# [15] = qHTS of pediatric cancer cell lines to identify multiple opportunities for drug repurposing: Confirmatory screen for DAOY cells (AID 1347114); further: nearly all actives have a fitted effect of over 65% in size; further: potency means the concentration at half of the fitted maximal effect
# Outline: (§3)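 Viability measured as metabolically active cells via CellTiter-Glo luminescence following 48 hours of compound exposure, 11-point dilutions in confirmatory testing. 500-1,000 cells/well plated 5 hours before dosing; controls were DMSO and 2.3 µM bortezomib.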
# [16] = qHTS of pediatric cancer cell lines to identify multiple opportunities for drug repurposing: Confirmatory screen for NB-EBc1 cells (AID 1347115);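 further: cells exposed to compound for 48 h before the viability read; nearly all actives have a fitted effect of over 45% in size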; further: potency means the concentration at half of the fitted maximal effect
# Outline: as §2
# [17] = qHTS of pediatric cancer cell lines to identify multiple opportunities for drug repurposing: Confirmatory screen for SJ-GBM2 cells (AID 1347116); further: nearly all actives have a fitted effect of over 60% in size; further: potency means the concentration at half of the fitted maximal effect
# Outline: as §3
# [18] = qHTS of pediatric cancer cell lines to identify multiple opportunities for drug repurposing: Confirmatory screen for BT-37 cells (AID 1347117); further: nearly all actives have a fitted effect of over 55% in size; further: potency means the concentration at half of the fitted maximal effect
# Outline: as §2
# [19] = qHTS of pediatric cancer cell lines to identify multiple opportunities for drug repurposing: Confirmatory screen for TC32 cells (AID 1347118)
# Outline: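 Measured quantity: luminescence from CellTiter-Glo, reflecting metabolically active TC32 cells following 48 h of compound. Curves came straight from multi-point titrations, with 8 or 11 points in primary and 11 in confirmatory screening.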
# [20] = qHTS of pediatric cancer cell lines to identify multiple opportunities for drug repurposing: Confirmatory screen for BT-12 cells (AID 1347112); further: nearly all actives have a fitted effect of over 55% in size; further: potency means the concentration at half of the fitted maximal effect
# Outline: as §2
smiles,measurement,setting,value
N[C@@H](CC(=O)N1CCn2c(nnc2C(F)(F)F)C1)Cc1cc(F)c(F)cc1F,Potency,[1],11.8 µM (active)
same,Potency,[2],inactive
same,Potency,[3],inactive
same,Potency,[4],inactive
same,Potency,[5],inactive
same,Potency,[6],inactive
same,Potency,[7],inactive
same,Potency,[8],inactive
same,Potency,[9],inactive
Nc1ccc(-c2ccc3ncc4ccc(=O)n(-c5cccc(C(F)(F)F)c5)c4c3c2)cn1,Potency,[1],0.418 µM (active)
same,Potency,[2],0.0296 µM (active)
same,Potency,[3],3.43 µM (active)
same,Potency,[4],0.148 µM (active)
same,Potency,[5],0.0069 µM (active)
same,Potency,[6],0.235 µM (active)
same,Potency,[7],0.0009 µM (active)
same,Potency,[9],1.66 µM (active)
same,Potency,[10],0.0264 µM (active)
same,Potency,[11],0.369 µM (active)
same,Potency,[12],0.185 µM (active)
same,Potency,[13],0.131 µM (active)
same,Potency,[14],0.165 µM (active)
same,Potency,[15],3.69 µM (active)
same,Potency,[16],0.293 µM (active)
same,Potency,[17],0.233 µM (active)
same,Potency,[18],0.117 µM (active)
same,Potency,[19],0.0737 µM (active)
OC[C@H]1O[C@@H](Oc2ccc(O)cc2)[C@H](O)[C@@H](O)[C@H]1O,Potency,[1],inactive
same,Potency,[2],inactive
same,Potency,[3],inactive
same,Potency,[4],inactive
same,Potency,[5],inactive
same,Potency,[6],inactive
same,Potency,[7],inactive
same,Potency,[8],inactive
same,Potency,[10],inactive
CN(C)c1nc(Cc2ccc(NC(=O)c3ccc(C(F)(F)F)cc3)cc2)nc(N(C)C)c1CC(=O)O,Potency,[1],inactive
same,Potency,[2],inactive
same,Potency,[3],inactive
same,Potency,[4],inactive
same,Potency,[5],inactive
same,Potency,[6],inactive
same,Potency,[7],inactive
same,Potency,[8],inactive
same,Potency,[9],inactive
same,Potency,[10],inactive
CC(C)=CCCC(C)=CCCC(C)=CCCC(C)=CCCC(C)=CCCC(C)=CCCC(C)=CCCC(C)=CCCC(C)=CCO,Potency,[1],inactive
same,Potency,[2],inactive
same,Potency,[3],inactive
same,Potency,[4],inactive
same,Potency,[5],inactive
same,Potency,[6],inactive
same,Potency,[7],inactive
same,Potency,[8],inactive
same,Potency,[9],inactive
same,Potency,[10],inactive
CO[C@H]1C=CO[C@@]2(C)Oc3c(C)c(O)c4c(O)c(c(C=NN5CCN(C)CC5)c(O)c4c3C2=O)NC(=O)C(C)=CC=C[C@H](C)[C@H](O)[C@@H](C)[C@@H](O)[C@@H](C)[C@H](OC(C)=O)[C@H]1C,"activity change, negative = cytotoxic",[1],22.3% [at 9.22 µM]
same,"activity change, negative = cytotoxic",[2],-8.14% [at 9.22 µM]
same,"activity change, negative = cytotoxic",[3],2.32% [at 11.5 µM]
same,"activity change, negative = cytotoxic",[4],-3.68% [at 9.22 µM]
same,"activity change, negative = cytotoxic",[5],-1.83% [at 11.5 µM]
same,"activity change, negative = cytotoxic",[7],-12.4% [at 9.22 µM]
same,"activity change, negative = cytotoxic",[8],-5.37% [at 9.22 µM]
same,"activity change, negative = cytotoxic",[9],-1.05% [at 9.22 µM]
same,"activity change, negative = cytotoxic",[10],-8.55% [at 9.22 µM]
COc1ccc(CCC(=O)Nc2nc3ccc(Cl)cc3s2)cc1OC,Potency,[1],5.26 µM (active)
same,Potency,[2],inactive
same,Potency,[3],inactive
same,Potency,[4],inactive
same,Potency,[6],inactive
same,Potency,[7],inactive
same,Potency,[8],inactive
CN(C)CCOc1ccc(C(=C(CCCl)c2ccccc2)c2ccccc2)cc1,Potency,[1],inactive
same,Potency,[2],inactive
same,Potency,[3],inactive
same,Potency,[4],inactive
same,Potency,[6],inactive
same,Potency,[7],inactive
same,Potency,[8],inactive
same,Potency,[9],inactive
same,Potency,[10],inactive
Nc1[nH]nc2nnc(-c3c(-c4ccccc4)nn4ccccc34)cc12,Potency,[1],1.87 µM (active)
same,Potency,[2],6.62 µM (active)
same,Potency,[3],6.85 µM (active)
same,Potency,[4],2.64 µM (active)
same,Potency,[5],1.93 µM (active)
same,Potency,[6],11.8 µM (active)
same,Potency,[10],5.9 µM (active)
same,Potency,[12],13.1 µM (active)
same,Potency,[15],inactive
same,Potency,[19],16.5 µM (active)
Cc1ccc(C(=O)N(CCCN)[C@@H](c2oc3cc(Cl)ccc3c(=O)c2Cc2ccccc2)C(C)C)cc1,Potency,[1],inactive
same,Potency,[2],0.001 µM (active)
same,Potency,[3],0.001 µM (active)
same,Potency,[4],26.4 µM (active)
same,Potency,[5],0.001 µM (active)
same,Potency,[7],inactive
same,Potency,[8],inactive
same,Potency,[9],inactive
same,Potency,[11],6.57 µM (active)
same,Potency,[12],0.0019 µM (active)
same,Potency,[13],0.0059 µM (active)
same,Potency,[20],0.0104 µM (active)
same,Potency,[14],14.7 µM (active)
same,Potency,[15],0.0052 µM (active)
same,Potency,[16],8.27 µM (active)
same,Potency,[18],0.0117 µM (active)
same,Potency,[19],0.0104 µM (active)
N#CC(=C1Nc2ccccc2S1)c1ccnc(OCc2ccc(CN3CCOCC3)cc2)n1,Potency,[1],0.0526 µM (active)
same,Potency,[2],1.48 µM (active)
same,Potency,[3],0.172 µM (active)
same,Potency,[5],0.344 µM (active)
same,Potency,[6],0.662 µM (active)
same,Potency,[7],3.72 µM (active)
same,Potency,[14],inactive
same,Potency,[16],inactive
C[C@@H]1C[C@H]2[C@@H]3CCC4=CC(=O)C=C[C@]4(C)[C@@]3(F)[C@@H](O)C[C@]2(C)[C@@]1(O)C(=O)CO,Potency,[1],inactive
same,Potency,[2],inactive
same,Potency,[3],inactive
same,Potency,[4],inactive
same,Potency,[5],inactive
same,Potency,[6],inactive
same,Potency,[8],inactive
same,Potency,[9],inactive
same,Potency,[10],inactive
same,Potency,[11],inactive
same,Potency,[12],inactive
same,Potency,[20],inactive
same,Potency,[14],inactive
same,Potency,[15],inactive
same,Potency,[16],inactive
same,Potency,[18],inactive
O=C1Nc2ccc(I)cc2C1=Cc1cc(Br)c(O)c(Br)c1,Potency,[1],inactive
same,Potency,[2],inactive
same,Potency,[3],inactive
same,Potency,[4],inactive
same,Potency,[6],inactive
same,Potency,[7],inactive
same,Potency,[8],inactive
same,Potency,[9],inactive
same,Potency,[12],11.7 µM (active)
same,Potency,[13],inactive
same,Potency,[20],inactive
same,Potency,[15],inactive
same,Potency,[16],inactive
same,Potency,[17],inactive
same,Potency,[18],inactive
Cn1cc(-c2ccc3nnc(Sc4ccc5ncccc5c4)n3n2)cn1,Potency,[1],inactive
same,Potency,[2],inactive
same,Potency,[3],inactive
same,Potency,[4],inactive
same,Potency,[5],inactive
same,Potency,[8],inactive
O=C(CO)N1CCC(c2[nH]nc(-c3ccc(Cl)cc3)c2-c2ccncn2)CC1,Potency,[1],inactive
same,Potency,[2],inactive
same,Potency,[3],inactive
same,Potency,[5],inactive
same,Potency,[6],inactive
same,Potency,[7],inactive
same,Potency,[8],inactive
